Reference: PubChem BioAssay (NCATS)
Values joined by “and” are separate entries in the source; they are usually repeats but may differ in a detail not shown here. Identical values can stand only once. Records with an inconclusive call do not appear. Values without a mark were called inactive. Active and inactive are the calls of the source. Calls come from the whole dose curve; as a rule, active = well fitted activation curve with a large enough effect; inconclusive = small, poorly fitted or top-dose-only effect; inactive = no such curve, though single readings can be large or run the other way.

Biological target: Cellular tumor antigen p53 (Homo sapiens) (UniProt P04637)
Sequence (P04637 whole entry, looked up): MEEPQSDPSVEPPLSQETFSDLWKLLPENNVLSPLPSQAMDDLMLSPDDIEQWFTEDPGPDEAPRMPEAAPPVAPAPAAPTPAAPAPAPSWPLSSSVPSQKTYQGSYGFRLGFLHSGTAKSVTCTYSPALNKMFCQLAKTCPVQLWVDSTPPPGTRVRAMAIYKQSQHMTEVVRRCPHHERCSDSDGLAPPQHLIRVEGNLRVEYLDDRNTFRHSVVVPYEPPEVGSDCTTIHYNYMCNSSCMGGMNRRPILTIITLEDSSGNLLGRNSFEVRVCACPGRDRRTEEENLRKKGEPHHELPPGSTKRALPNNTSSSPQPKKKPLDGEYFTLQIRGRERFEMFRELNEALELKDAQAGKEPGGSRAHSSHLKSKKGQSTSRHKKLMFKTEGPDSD
Test: Primary qHTS for small molecule compounds that upregulate eGFP-tagged delta133p53alpha (in N-terminal) cells. (AID 2060322); note: nearly all actives have a fitted effect of over 75% in size;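 for activation: series mostly up to about 56 µM; 0% = DMSO vehicle and 100% = reference activator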
Details: NCI-H358 eGFP-delta133p53alpha fluorescence, 24 h; activation: active compounds read high
In short: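 NCI-H358 cells pre-induced 24 h with 10 ng/ml doxycycline for eGFP-delta133p53alpha, plated dox-free and exposed 24 h at 37C to titrated compounds. Fixed, Hoechst-stained; gated GFP peak intensity by laser scanning cytometry, normalized to DMSO (0%) and 57.5 uM 5-azacytidine (100%).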
Potency is the fitted concentration of half-maximal effect.

SMILES | activation | Potency
Cc1cc(C(=O)N2Cc3cnn(C)c3Nc3ccccc32)ccc1CNC(=O)N1CCN(Cc2cc(O)cc(O)c2)CC1 | -7.16% | 
CC(C)[C@@H](C(=O)O)N1Cc2c(cc(O)c3c2O[C@]2(C3)[C@H](C)CCC3C(C)(C)[C@H](O)[C@H](O)C[C@@]32C)C1=O (stereo not given in full) | -16.8% | 
O=C(Nc1ccc(-c2ccncc2)cc1)N[C@H](CO)c1ccccc1 | -25.9% | 
C=C1C(=O)O[C@@H]2C[C@@]3(C)C[C@@H](O)C[C@H](C)C3=C[C@H]12 |  | 23.9 µM (active)
CC1=CC(=O)[C@]2(O[C@@H]3O[C@@H](C)[C@H](O)[C@@H](O)[C@H]3OC(=O)/C=C/c3ccccc3)C=CO[C@@H](O[C@@H]3O[C@H](CO)[C@@H](O)[C@H](O)[C@H]3O)[C@H]12 | 3.05% | 
C/C=C(/C)C(=O)OC1C2OC2C2(CO2)C2C3OC(=O)C(C)C3CCC12C (stereo not given) | 18.3% | 
CC(=O)O[C@H]1CC[C@@]2(CI)C(=CC[C@@H]3[C@@H]2CC[C@]2(C)[C@@H]([C@H](C)CCCC(C)C)CC[C@@H]32)C1 | 21.7% | 
CC(C)(O)c1ccc2c(c1)C(=O)CC1[C@](C)(CO)CCC[C@]21C (stereo not given in full) | 26.8% | 
CN1CCN(Cc2ccc(-c3cnc4[nH]cc(-c5ccc6[nH]ccc6c5)c4c3)cc2)CC1 |  | 23.9 µM (active)
C=C(C)[C@H]1C[C@@H](O)C(=C)CC[C@@H](O)C(=C)[C@@H](O)C1 | -8.04% | 
Nc1ncnc2c1c(-c1ccc(Cl)cc1)nn2-c1cccc(-c2cnnn2Cc2cccc(-c3ccccc3)c2)c1 | 8.04% | 
COC(=O)C1=COC(O[C@@H]2O[C@H](CO)[C@@H](O)[C@H](O)[C@H]2O)[C@@H]2[C@@](C)(O)[C@@H](OC(=O)/C=C/c3ccccc3)C[C@]12O (stereo not given in full) | 15.2% | 
Fc1cccc(CN(C2=NCCN2)c2c(Cl)cccc2Cl)c1 | -15% | 
CC1=C[C@H]2[C@@H](CC1=O)[C@H](C)C[C@H](O)[C@H]2C(C)C | 10.7% | 
CC1C(OC(=O)c2ccccc2)C(O)C2C(C(=O)O)=COC(OC3OC(CO)C(O)C(O)C3O)C12 (stereo not given) | -16% | 
CC1=C2C(=O)O[C@@H](c3ccoc3)[C@]2(C)CCC1 | -11.6% and -7% | 
C[C@H]1C(=O)N2c3ccccc3[C@@]3(O)C[C@@H]4C(=O)N[C@](C)(c5nc6ccccc6c(=O)n54)N1[C@@H]23 | -2.29% | 
CC[C@H](C)/C=C(C)/C=C/C1=CC2=C(Cl)C(=O)[C@](C)(O)[C@H](OC(C)=O)[C@H]2CO1 |  | 14.8 µM (active)
CC(C)(O)C1=CCC23COC(C2)C(O)(C(=O)O)CCC13 (stereo not given) | -6.87% | 
C=C[C@H]1[C@H](O[C@@H]2O[C@H](CO)[C@@H](O)[C@H](O)[C@H]2O)OC=C(C(=O)OC)[C@H]1C[C@@H]1c2cc(O)c(O)cc2CCN1C(C)=O | -6.11% | 

SMILES | activation | Potency
CC(=O)/C=C/C1(O)C(C)=CC(=O)CC1(C)C (stereo not given) | 14.3% | 
CC(=O)O[C@@H]1[C@@H](OC(=O)/C=C/c2ccccc2)[C@@H](OC(C)=O)[C@H](O[C@H]2[C@@H]3C=CO[C@@H](O[C@@H]4O[C@H](CO)[C@@H](O)[C@H](O)[C@H]4O)[C@@H]3[C@@]3(CO)O[C@@H]23)O[C@H]1C | -12.2% | 
C[C@@H]1O[C@@H](O[C@H]2[C@H](OC(=O)[C@]34CCC(C)(C)C[C@H]3C3=CCC5[C@@]6(C)CC[C@H](O[C@@H]7O[C@H](CO[C@@H]8OC[C@H](O)[C@H](O)[C@H]8O)[C@@H](O)[C@H](O)[C@H]7O)C(C)(C)C6CC[C@@]5(C)[C@]3(C)C[C@H]4O)OC[C@@H](O)[C@@H]2O)[C@H](O)[C@H](O[C@@H]2OC[C@](O)(CO)[C@H]2O)[C@H]1O[C@@H]1OC[C@H](O)[C@H](O[C@@H]2OC[C@@H](O)[C@H](O)[C@H]2O)[C@H]1O (stereo not given in full) | 5.36% | 
O=C(Nc1ccn[nH]1)c1c(F)cccc1F | 12.3% | 
Cc1cc(CS(=O)(=O)c2ccccc2)cc(OCc2ccc(CN3CCC[C@H]3CO)cc2)c1 | -28.2% | 
CC(=O)O[C@@H]1[C@H](O[C@@H]2O[C@H](CO)[C@@H](O)[C@H](O)[C@H]2O)[C@@H](O[C@@H]2O[C@@H](C)[C@H](O)[C@@H](O[C@@H]3O[C@H](CO)[C@@H](O)[C@H](O)[C@H]3O)[C@H]2O)[C@H](OC(=O)[C@]23CCC(C)(C)C[C@H]2C2=CCC4[C@@]5(C)C[C@H](O)[C@H](O[C@@H]6O[C@H](C(=O)O)[C@@H](O)[C@H](O)[C@H]6O)[C@@](C)(C(=O)O)C5CC[C@@]4(C)[C@]2(C)CC3)O[C@@H]1C (stereo not given in full) | 2.29% | 
COc1c(C)c2c(c(O)c1C/C=C(\C)CC/C=C(\C)CCC(=O)O)C(=O)OC2 | 6.11% | 
CCNc1nc(Nc2cc(F)c(C(=O)N3CCOCC3)cc2OC)ncc1C(F)(F)F | 10.7% | 
CC1(C)[C@@H](O[C@H]2O[C@H](C(=O)O)[C@@H](O)[C@H](O)[C@H]2O[C@@H]2O[C@H](C(=O)O)[C@@H](O)[C@H](O)[C@H]2O)CC[C@]2(C)[C@H]3C(=O)C=C4[C@@H]5C[C@@](C)(C(=O)O)CC[C@]5(C)CC[C@@]4(C)[C@]3(C)CC[C@@H]12 | -7.67% | 
COc1c2c(c(C)c3c1C(=O)OC3)O[C@@]1(C)CC(O)C(C(C)(C)O)[C@](C)(CCC(=O)O)[C@H]1C2 (stereo not given in full) | -9.16% | 
C/C(=C/C=C\C=C\Cc1cnco1)[C@@H](O)C(C)(C)C(N)=O | -11.5% | 
C=C1C(OC(C)=O)CCC2(C)CC3(OC)OC(=O)C(C)=C3CC12 (stereo not given) | 17.9% | 
Cc1ccc(C2(COC(=O)C(C)C)CO2)c(OC(=O)C(C)C)c1 (stereo not given) | 3.82% | 
Cc1occc(=O)c1O[C@@H]1O[C@H](CO[C@@H]2OC[C@](O)(CO)[C@H]2O)[C@@H](O)[C@H](O)[C@H]1O | 0% | 
CC(=O)OC1C(O)C2C(C)C3=CC(=O)OC3(O)CC2C2(C)CCCC(C)(CO)C12 (stereo not given) | 9.16% | 
NC(N)=NC(=O)c1cnn(-c2cccc3ncccc23)c1C1CC1 | 25% | 
CC1(C)CCCC2(C)C1C(O)C=C(CO)C2(O)C(=O)O (stereo not given) | -13.7% | 
C[C@]12CCC[C@](C)(C(=O)O)C1[C@@H](O)[C@@H](O)C13CC(CCC12)C(CO)(O[C@@H]1O[C@H](CO)[C@@H](O)[C@H](O)[C@H]1O)C3 (stereo not given in full) | -9.16% | 
COc1cc2c(c(OC)c1CC=C(C)C)C[C@H](c1ccc(O)c(CC=C(C)C)c1O)CO2 | -7.14% | 
CC(=O)OC1CC(C(C)(C)O)OC2CCC3(C)OC4=C(C(=O)C=C5C(C)C(OC(C)=O)C6(C)C(C)OC546)C(O)C3C12C (stereo not given) | 2.68% | 
